Measurements taken from ChEMBL document CHEMBL1961873, “Compounds: GSK PKIS; Assays: Nanosyn kinase panel” (2012).

molecular target: MAP/microtubule affinity-regulating kinase 3 (Homo sapiens) (UniProt P27448); conditions: at 1 µM;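 also: reported values are averaged percent inhibition of MARK3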
Sequence (P27448 whole entry, looked up): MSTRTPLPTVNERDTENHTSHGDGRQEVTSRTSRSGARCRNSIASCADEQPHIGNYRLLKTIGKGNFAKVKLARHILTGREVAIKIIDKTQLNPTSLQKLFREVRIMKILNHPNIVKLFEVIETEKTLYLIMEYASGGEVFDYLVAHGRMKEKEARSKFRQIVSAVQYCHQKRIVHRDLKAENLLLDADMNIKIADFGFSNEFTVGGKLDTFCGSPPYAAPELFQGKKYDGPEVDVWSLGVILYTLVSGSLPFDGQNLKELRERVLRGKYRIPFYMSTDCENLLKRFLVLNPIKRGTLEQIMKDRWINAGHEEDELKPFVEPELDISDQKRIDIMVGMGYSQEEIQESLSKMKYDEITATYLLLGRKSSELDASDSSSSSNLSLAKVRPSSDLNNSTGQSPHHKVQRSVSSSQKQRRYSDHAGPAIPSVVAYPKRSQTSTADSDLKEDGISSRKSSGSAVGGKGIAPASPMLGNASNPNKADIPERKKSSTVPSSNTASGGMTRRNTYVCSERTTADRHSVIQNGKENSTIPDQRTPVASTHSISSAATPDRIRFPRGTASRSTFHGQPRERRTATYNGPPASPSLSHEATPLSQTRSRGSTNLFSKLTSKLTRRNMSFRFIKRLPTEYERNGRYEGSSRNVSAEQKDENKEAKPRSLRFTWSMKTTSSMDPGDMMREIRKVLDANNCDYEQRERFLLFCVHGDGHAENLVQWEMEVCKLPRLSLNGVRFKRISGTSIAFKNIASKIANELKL

Row | Structure (SMILES) | inhibition [%]
1 | CCc1nn2ncccc2c1-c1ccnc(NC2CC2)n1 | 3.36
2 | COC(=O)c1sc(-n2cnc3cc(OC)c(OC)cc32)cc1OCc1ccccc1C(F)(F)F | 3.04
3 | [O-][S+]1CCN(Cc2ccc(-c3ccc4ncnc(Nc5ccc(OCc6cccc(F)c6)c(Cl)c5)c4c3)o2)CC1 | 1.78
4 | CCn1c(-c2nonc2N)nc2c(C#CC(C)(C)O)ncc(OC3CCNCC3)c21 | 77.7
5 | CC(C)(CO)CNC(=O)c1ccc2c(c1)/C(=N/Nc1ccc(S(N)(=O)=O)cc1)C(=O)N2 | 36.6
6 | CCCN1CCC(c2ccc(Nc3nc(Nc4cc(F)ccc4C(N)=O)c4cc[nH]c4n3)c(OC)c2)CC1 | 66.6
7 | COc1ccc(-c2cc(-c3c[nH]nc3-c3ccccn3)ccn2)cc1 | 5.51
8 | COc1ccc(-c2cc3c(N)ncnc3o2)cc1 | 4.01
9 | COC(=O)Nc1nc2ccc(S(=O)(=O)c3ccc(NC(=O)Nc4cc(C(F)(F)F)ccc4F)cc3)cc2[nH]1 | 0.83
10 | Fc1ccc(-c2nn3ccccc3c2-c2ccncc2)cc1 | -0.24
11 | CN1CCC(n2cnc(-c3ccc(F)cc3)c2-c2ccnc(N)n2)CC1 | 6.18
12 | COc1cccc(-n2ncc3c(N/N=C/c4ccc(F)cc4)ncnc32)c1 | 6.87
13 | Fc1cccc(COc2ccc(Nc3ncnc4sc(-c5ccco5)cc34)cc2Cl)c1 | 4.54
14 | Fc1ccc(-c2cc(-c3c[nH]nc3-c3ccccn3)ccn2)cc1 | 0.81
15 | CCCN(CCS(C)(=O)=O)Cc1ccc(-c2ccc3ncnc(Nc4ccc(OCc5cccc(F)c5)c(Cl)c4)c3c2)o1 | -0.4
16 | COc1cccc(-c2c[nH]c3c(N/N=C/c4ccncc4)ncnc23)c1 | 11.8
17 | CC1=C(C(=O)Nc2cc(Cl)c3[nH]ncc3c2)C(c2ccc(C(F)(F)F)cc2)CC(=O)N1 (stereo not drawn) | 9.91

Row | Structure (SMILES) | inhibition [%]
18 | CS(=O)(=O)CCNCc1coc(-c2ccc3ncnc(Nc4ccc(OCc5ccccc5)cc4)c3c2)c1 | 3.7
19 | CCn1c(-c2nonc2N)nc2cnc(Oc3cccc(NC(=O)c4ccc(N(C)C)cc4)c3)cc21 | 12.2
20 | CNC(=O)c1cc(-c2ccc(F)cc2)cc(-c2ccc(S(=O)(=O)N3CCCC3)cc2)c1N | 2.91
21 | O=S(=O)(CCNCc1ccc(-c2ccc3ncnc(Nc4ccc(OCc5cccc(F)c5)c(Cl)c4)c3c2)o1)c1ccccc1 | 5.8
22 | N#Cc1c(NC(=O)c2ccc(F)cc2)sc2c1CCCC2 | 1.66
23 | CNC(=O)c1cccc(C#Cc2cncnc2Nc2ccc(OCc3cccc(F)c3)c(Cl)c2)c1 | 23.2
24 | CCn1c(-c2nonc2N)nc2c(C#CC(C)(C)O)nc(OC[C@H](N)c3ccccc3)cc21 | 35.4
25 | Nc1ncc(-c2cccc(S(N)(=O)=O)c2)c2scc(-c3ccc(F)c(Cl)c3)c12 | 5.19
26 | c1ccc(COc2ccc(Nc3ncnc4ccc(-c5ccco5)cc34)cc2)cc1 | 3.2
27 | N#Cc1c(NC(=O)CN2CCOCC2)sc2c1CCCC2 | 5.29
28 | NS(=O)(=O)c1ccc(N/N=C2\C(=O)Nc3ccc4ncccc4c32)cc1 | 40.9
29 | O=C(O[C@H]1CN[C@H](C#Cc2cc3ncnc(Nc4ccc(Cc5ccccc5)cc4)c3s2)C1)N1CCOCC1 | 2.78
30 | CC(=O)Nc1cccc(C#Cc2cncnc2Nc2ccc(OCc3cccc(F)c3)c(Cl)c2)c1 | 4.64
31 | Cc1cccc(Nc2ncc(-c3ccccc3)o2)c1 | 9.41
32 | FC(F)(F)c1cccc(-c2nn3ncccc3c2-c2ccnc(Nc3ccc4c(c3)OCCO4)n2)c1 | 3.45
33 | CCNC(=O)O[C@H]1CN[C@H](C#Cc2cc3ncnc(Nc4ccc(OCc5cccc(F)c5)c(Cl)c4)c3s2)C1 | 2.72
34 | CNC(=O)c1cncc(/C=C/c2ccccc2Cl)c1 | -4.55

molecular target: T1, MAP/microtubule affinity-regulating kinase 4 (Homo sapiens) (UniProt Q96L34); conditions: at 0.1 µM;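 also: values are averaged percent inhibition of MARK4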
T1 sequence (whole entry): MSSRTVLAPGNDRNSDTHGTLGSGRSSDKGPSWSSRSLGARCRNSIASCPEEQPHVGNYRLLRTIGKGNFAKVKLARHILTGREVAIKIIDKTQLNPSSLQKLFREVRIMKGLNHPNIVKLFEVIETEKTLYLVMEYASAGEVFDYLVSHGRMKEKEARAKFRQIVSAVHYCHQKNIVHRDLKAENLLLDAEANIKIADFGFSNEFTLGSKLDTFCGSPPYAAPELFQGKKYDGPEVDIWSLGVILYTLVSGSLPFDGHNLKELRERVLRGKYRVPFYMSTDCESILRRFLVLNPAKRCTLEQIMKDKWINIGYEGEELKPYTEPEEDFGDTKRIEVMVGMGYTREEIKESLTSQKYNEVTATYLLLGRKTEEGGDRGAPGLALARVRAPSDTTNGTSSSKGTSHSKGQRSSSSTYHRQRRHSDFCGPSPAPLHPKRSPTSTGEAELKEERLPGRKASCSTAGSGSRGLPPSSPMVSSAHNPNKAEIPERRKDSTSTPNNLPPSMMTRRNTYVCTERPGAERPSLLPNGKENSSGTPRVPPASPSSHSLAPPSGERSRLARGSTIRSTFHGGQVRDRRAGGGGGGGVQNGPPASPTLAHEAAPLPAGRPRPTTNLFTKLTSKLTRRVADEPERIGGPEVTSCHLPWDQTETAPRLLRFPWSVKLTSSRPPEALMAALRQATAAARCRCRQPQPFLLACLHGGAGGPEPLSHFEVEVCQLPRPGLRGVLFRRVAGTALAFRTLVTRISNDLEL

Row | Structure (SMILES) | inhibition [%]
35 | CCc1nn2ncccc2c1-c1ccnc(NC2CC2)n1 | 2.15
36 | COC(=O)c1sc(-n2cnc3cc(OC)c(OC)cc32)cc1OCc1ccccc1C(F)(F)F | 2.41
37 | [O-][S+]1CCN(Cc2ccc(-c3ccc4ncnc(Nc5ccc(OCc6cccc(F)c6)c(Cl)c5)c4c3)o2)CC1 | 3.49
38 | CCn1c(-c2nonc2N)nc2c(C#CC(C)(C)O)ncc(OC3CCNCC3)c21 | 14
39 | CC(C)(CO)CNC(=O)c1ccc2c(c1)/C(=N/Nc1ccc(S(N)(=O)=O)cc1)C(=O)N2 | 7.2
40 | CCCN1CCC(c2ccc(Nc3nc(Nc4cc(F)ccc4C(N)=O)c4cc[nH]c4n3)c(OC)c2)CC1 | 7.27
41 | COc1ccc(-c2cc(-c3c[nH]nc3-c3ccccn3)ccn2)cc1 | 2.2
42 | COc1ccc(-c2cc3c(N)ncnc3o2)cc1 | 0.16
43 | COC(=O)Nc1nc2ccc(S(=O)(=O)c3ccc(NC(=O)Nc4cc(C(F)(F)F)ccc4F)cc3)cc2[nH]1 | 1.2
44 | Fc1ccc(-c2nn3ccccc3c2-c2ccncc2)cc1 | 0.11
45 | CN1CCC(n2cnc(-c3ccc(F)cc3)c2-c2ccnc(N)n2)CC1 | 0.14
46 | COc1cccc(-n2ncc3c(N/N=C/c4ccc(F)cc4)ncnc32)c1 | 1.23
47 | Fc1cccc(COc2ccc(Nc3ncnc4sc(-c5ccco5)cc34)cc2Cl)c1 | 2.34
48 | Fc1ccc(-c2cc(-c3c[nH]nc3-c3ccccn3)ccn2)cc1 | 1.12
49 | CCCN(CCS(C)(=O)=O)Cc1ccc(-c2ccc3ncnc(Nc4ccc(OCc5cccc(F)c5)c(Cl)c4)c3c2)o1 | 0.58
50 | COc1cccc(-c2c[nH]c3c(N/N=C/c4ccncc4)ncnc23)c1 | 1.97
51 | CC1=C(C(=O)Nc2cc(Cl)c3[nH]ncc3c2)C(c2ccc(C(F)(F)F)cc2)CC(=O)N1 (stereo not drawn) | 1.64

Row | Structure (SMILES) | inhibition [%]
52 | CS(=O)(=O)CCNCc1coc(-c2ccc3ncnc(Nc4ccc(OCc5ccccc5)cc4)c3c2)c1 | 1.75
53 | CCn1c(-c2nonc2N)nc2cnc(Oc3cccc(NC(=O)c4ccc(N(C)C)cc4)c3)cc21 | 0.81
54 | CNC(=O)c1cc(-c2ccc(F)cc2)cc(-c2ccc(S(=O)(=O)N3CCCC3)cc2)c1N | 0.61
55 | O=S(=O)(CCNCc1ccc(-c2ccc3ncnc(Nc4ccc(OCc5cccc(F)c5)c(Cl)c4)c3c2)o1)c1ccccc1 | 3.85
56 | N#Cc1c(NC(=O)c2ccc(F)cc2)sc2c1CCCC2 | 0.11
57 | CNC(=O)c1cccc(C#Cc2cncnc2Nc2ccc(OCc3cccc(F)c3)c(Cl)c2)c1 | -0.97
58 | CCn1c(-c2nonc2N)nc2c(C#CC(C)(C)O)nc(OC[C@H](N)c3ccccc3)cc21 | 1.25
59 | Nc1ncc(-c2cccc(S(N)(=O)=O)c2)c2scc(-c3ccc(F)c(Cl)c3)c12 | 3.07
60 | c1ccc(COc2ccc(Nc3ncnc4ccc(-c5ccco5)cc34)cc2)cc1 | 0.96
61 | N#Cc1c(NC(=O)CN2CCOCC2)sc2c1CCCC2 | 1.24
62 | NS(=O)(=O)c1ccc(N/N=C2\C(=O)Nc3ccc4ncccc4c32)cc1 | 11.4
63 | O=C(O[C@H]1CN[C@H](C#Cc2cc3ncnc(Nc4ccc(Cc5ccccc5)cc4)c3s2)C1)N1CCOCC1 | 1.7
64 | CC(=O)Nc1cccc(C#Cc2cncnc2Nc2ccc(OCc3cccc(F)c3)c(Cl)c2)c1 | 0.9
65 | Cc1cccc(Nc2ncc(-c3ccccc3)o2)c1 | 1.51
66 | FC(F)(F)c1cccc(-c2nn3ncccc3c2-c2ccnc(Nc3ccc4c(c3)OCCO4)n2)c1 | 0.66
67 | CCNC(=O)O[C@H]1CN[C@H](C#Cc2cc3ncnc(Nc4ccc(OCc5cccc(F)c5)c(Cl)c4)c3s2)C1 | 0.88
68 | CNC(=O)c1cncc(/C=C/c2ccccc2Cl)c1 | -0.44
